# Laboratory results reported in PubChem BioAssay (EPA / NIEHS).
# Several values for one entry are separate records, joined by “and”; a condition that tells them apart may be missing. Identical values can stand only once. Results filed as inconclusive are left out. More than one record can exist for a structure, and the calls need not agree. Activity calls are given as the source filed them. The calls were made as follows: active = hit-call score of the fitted dose curve at least 0.9, where 1 is the maximum; inconclusive = response in the unintended direction; inactive = score below 0.9.
# Legend:
# [1] = biological target: human Adenosine A2a Receptor (AdoRA2a), ADORA2A (gene 135) (UniProt P29274); assay: NVS_GPCR_hAdoRA2a: NovaScreen (NVS) G Protein-Coupled Receptor Assay for human Adenosine A2a Receptor (AdoRA2a) (AID 2283256)
# Sequence of human Adenosine A2a Receptor (AdoRA2a), ADORA2A (gene 135) (P29274 whole entry, looked up): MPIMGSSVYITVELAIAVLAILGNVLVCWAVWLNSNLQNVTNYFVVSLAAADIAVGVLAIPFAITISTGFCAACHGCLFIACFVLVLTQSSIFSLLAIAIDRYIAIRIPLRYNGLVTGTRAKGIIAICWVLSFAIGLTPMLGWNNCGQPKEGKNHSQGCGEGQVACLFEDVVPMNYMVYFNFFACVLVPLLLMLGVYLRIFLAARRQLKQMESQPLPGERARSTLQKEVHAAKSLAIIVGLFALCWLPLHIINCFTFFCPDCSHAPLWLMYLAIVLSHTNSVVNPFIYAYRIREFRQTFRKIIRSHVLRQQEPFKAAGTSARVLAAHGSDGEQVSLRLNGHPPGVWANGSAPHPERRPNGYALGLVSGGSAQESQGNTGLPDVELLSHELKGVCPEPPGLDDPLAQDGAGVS
# Outline: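 HEK293-derived receptor preparation, radioligand displacement, 1.5 h, filtration + scintillation read. Loss of bound signal scored vs DMSO. Single-point 25 uM in duplicate first, then concentration-response for actives.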
# [2] = biological target: human Adrenergic, Alpha 2c Receptor (Adra2C), ADRA2C (gene 152) (UniProt P18825); assay: NVS_GPCR_hAdra2C: NovaScreen (NVS) G Protein-Coupled Receptor Assay for human Adrenergic, Alpha 2c Receptor (Adra2C) (AID 2283259)
# Sequence of human Adrenergic, Alpha 2c Receptor (Adra2C), ADRA2C (gene 152) (P18825 whole entry, looked up): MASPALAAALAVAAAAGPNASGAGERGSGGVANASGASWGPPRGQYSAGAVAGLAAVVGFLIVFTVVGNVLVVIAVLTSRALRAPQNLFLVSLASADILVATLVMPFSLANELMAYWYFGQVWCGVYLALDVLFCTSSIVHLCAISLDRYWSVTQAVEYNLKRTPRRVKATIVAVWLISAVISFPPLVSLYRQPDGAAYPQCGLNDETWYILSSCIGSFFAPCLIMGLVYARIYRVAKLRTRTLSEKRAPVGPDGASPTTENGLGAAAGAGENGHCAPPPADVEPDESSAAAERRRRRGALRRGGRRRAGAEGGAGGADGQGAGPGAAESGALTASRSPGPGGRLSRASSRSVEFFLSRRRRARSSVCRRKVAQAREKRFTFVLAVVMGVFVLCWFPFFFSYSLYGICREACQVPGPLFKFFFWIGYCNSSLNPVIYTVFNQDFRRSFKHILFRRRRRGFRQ
# Outline: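 Screened first in duplicate at 25 uM, with actives then run as concentration series. Membranes from Sf9 cells were exposed for 1 h, and displacement of radioligand was counted after filtration, using DMSO as baseline.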
# [3] = biological target: human Adrenergic, Alpha 2A Receptor (Adra2A), ADRA2A (gene 150) (UniProt P08913); assay: NVS_GPCR_hAdra2A: NovaScreen (NVS) G Protein-Coupled Receptor Assay for human Adrenergic, Alpha 2A Receptor (Adra2A) (AID 2283257)
# Outline: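 Displacement of a specific radioligand from HT29 membrane protein was counted by filter scintillation after 1 h. Compounds were screened in duplicate at 25 uM, and actives were retested in concentration series. Fitting was positive-direction against DMSO.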
# [4] = biological target: Type-1 angiotensin II receptor (Homo sapiens) (UniProt P30556); assay: NVS_GPCR_hAT1: NovaScreen (NVS) G Protein-Coupled Receptor Assay for human Angiotensin II receptor type 1 (AT1) (AID 2283263)
# Sequence of Type-1 angiotensin II receptor (Homo sapiens) (P30556 whole entry, looked up): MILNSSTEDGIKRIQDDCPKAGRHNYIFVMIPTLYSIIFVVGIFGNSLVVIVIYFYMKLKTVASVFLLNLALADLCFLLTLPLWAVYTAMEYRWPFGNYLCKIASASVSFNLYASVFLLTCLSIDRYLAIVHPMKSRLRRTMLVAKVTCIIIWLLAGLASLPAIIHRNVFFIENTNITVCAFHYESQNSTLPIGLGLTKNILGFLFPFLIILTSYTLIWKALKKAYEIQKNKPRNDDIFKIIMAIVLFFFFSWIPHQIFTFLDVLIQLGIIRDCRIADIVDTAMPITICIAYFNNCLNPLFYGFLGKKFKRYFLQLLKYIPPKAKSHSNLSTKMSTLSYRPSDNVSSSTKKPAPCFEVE
# Outline: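 Hits from a 25 uM duplicate screen (threshold e.g. 30% inhibition) were run in concentration-response with 50 uM top concentration. Displacement of specific radioligand from KAN-TS membrane preparations measured after 3 h by filter scintillation, DMSO as baseline.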
# [5] = biological target: human Dopamine Receptor D2 (DRD2), DRD2 (gene 1813) (UniProt P14416); assay: NVS_GPCR_hDRD2s: NovaScreen (NVS) G Protein-Coupled Receptor Assay for human Dopamine Receptor D2 (DRD2) (AID 2283266)
# Sequence of human Dopamine Receptor D2 (DRD2), DRD2 (gene 1813) (P14416 whole entry, looked up): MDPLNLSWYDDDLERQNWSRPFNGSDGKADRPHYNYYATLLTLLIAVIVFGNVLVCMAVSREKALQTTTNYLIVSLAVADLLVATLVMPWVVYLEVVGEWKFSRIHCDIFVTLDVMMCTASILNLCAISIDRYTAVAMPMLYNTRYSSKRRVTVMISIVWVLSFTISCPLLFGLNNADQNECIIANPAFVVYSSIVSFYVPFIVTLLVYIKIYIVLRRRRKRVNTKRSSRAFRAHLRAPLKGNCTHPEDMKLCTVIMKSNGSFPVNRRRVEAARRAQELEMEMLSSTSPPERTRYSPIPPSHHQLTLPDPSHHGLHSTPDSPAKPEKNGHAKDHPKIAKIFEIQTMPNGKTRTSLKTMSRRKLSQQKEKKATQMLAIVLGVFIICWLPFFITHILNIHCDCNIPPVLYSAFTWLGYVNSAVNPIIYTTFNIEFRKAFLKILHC
# Outline: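 Test compound (25 uM, duplicate in the primary screen; concentration series at follow-up) competed with radioligand for human DRD2 in CHO-derived membrane protein. Filter-based scintillation counting was done 1.5 hours after dosing, with loss of signal analysed against DMSO.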
# [6] = biological target: human Leukotriene B4 Receptor 1 (LTB4-BLT1), LTB4R (gene 1241) (UniProt Q15722); assay: NVS_GPCR_hLTB4_BLT1: NovaScreen (NVS) G Protein-Coupled Receptor Assay for human Leukotriene B4 Receptor 1 (LTB4-BLT1) (AID 2283271)
# Outline: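 Cell-free human neutrophil receptor preparation, 1 h exposure, radioligand binding read by filter scintillation counting. Single 25 uM duplicate screen, then concentration series topping at 50 uM; binding loss scored against DMSO baseline.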
# [7] = biological target: Neuropeptide Y receptor type 2 (Homo sapiens) (UniProt P49146); assay: NVS_GPCR_hNPY2: NovaScreen (NVS) G Protein-Coupled Receptor Assay for human Neuropeptide Receptor Y2 (NPY2) (AID 2283277)
# Sequence of Neuropeptide Y receptor type 2 (Homo sapiens) (P49146 whole entry, looked up): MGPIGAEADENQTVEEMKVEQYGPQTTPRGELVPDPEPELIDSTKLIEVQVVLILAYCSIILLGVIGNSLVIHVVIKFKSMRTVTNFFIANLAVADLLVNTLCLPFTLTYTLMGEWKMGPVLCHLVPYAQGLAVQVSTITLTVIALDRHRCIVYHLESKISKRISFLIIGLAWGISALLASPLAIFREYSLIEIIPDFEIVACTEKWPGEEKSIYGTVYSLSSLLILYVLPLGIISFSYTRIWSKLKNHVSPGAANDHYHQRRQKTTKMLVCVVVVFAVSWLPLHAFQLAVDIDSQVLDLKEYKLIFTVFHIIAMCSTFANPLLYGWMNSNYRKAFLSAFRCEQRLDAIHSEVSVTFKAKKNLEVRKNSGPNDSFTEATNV
# Outline: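 Chemicals were first tested in duplicate at 25 uM, then actives in singleton concentration series to 50 uM. Tracer binding to SK-N-MC-derived protein measured cell-free after 1 h via filter scintillation; signal loss relative to DMSO.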
# [8] = biological target: human Neurokinin, NK2 Receptor, TACR2 (gene 6865) (UniProt P21452); assay: NVS_GPCR_hNK2: NovaScreen (NVS) G Protein-Coupled Receptor Assay for human Neurokinin, NK2 Receptor (AID 2283278);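 also: actives reduce bound radioligand signal relative to DMSO baseline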
# Sequence of human Neurokinin, NK2 Receptor, TACR2 (gene 6865) (P21452 whole entry, looked up): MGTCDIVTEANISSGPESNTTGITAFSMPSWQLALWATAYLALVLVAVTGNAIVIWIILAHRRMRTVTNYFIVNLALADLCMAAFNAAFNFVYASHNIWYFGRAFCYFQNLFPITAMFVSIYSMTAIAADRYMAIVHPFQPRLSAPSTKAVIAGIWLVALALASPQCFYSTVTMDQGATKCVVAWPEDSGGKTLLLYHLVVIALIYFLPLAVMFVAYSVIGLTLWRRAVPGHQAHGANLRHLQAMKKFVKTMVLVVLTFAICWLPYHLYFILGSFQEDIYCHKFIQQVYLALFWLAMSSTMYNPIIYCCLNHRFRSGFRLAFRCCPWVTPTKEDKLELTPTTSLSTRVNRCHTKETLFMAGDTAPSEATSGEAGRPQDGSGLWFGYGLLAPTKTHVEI
# Outline: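 Cell-free radioligand binding using receptor protein extracted from CHO cells; readings taken 4 hours after chemical dosing by filter-based scintillation counting. Primary screen ran single concentration (25 uM) in duplicate; actives followed up in concentration series, loss-of-signal versus DMSO baseline.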
# [9] = biological target: D(1A) dopamine receptor (Homo sapiens) (UniProt P21728); assay: NVS_GPCR_hDRD1: NovaScreen (NVS) G Protein-Coupled Receptor Assay for human Dopamine Receptor D1 (DRD1) (AID 2283269)
# Sequence of D(1A) dopamine receptor (Homo sapiens) (P21728 whole entry, looked up): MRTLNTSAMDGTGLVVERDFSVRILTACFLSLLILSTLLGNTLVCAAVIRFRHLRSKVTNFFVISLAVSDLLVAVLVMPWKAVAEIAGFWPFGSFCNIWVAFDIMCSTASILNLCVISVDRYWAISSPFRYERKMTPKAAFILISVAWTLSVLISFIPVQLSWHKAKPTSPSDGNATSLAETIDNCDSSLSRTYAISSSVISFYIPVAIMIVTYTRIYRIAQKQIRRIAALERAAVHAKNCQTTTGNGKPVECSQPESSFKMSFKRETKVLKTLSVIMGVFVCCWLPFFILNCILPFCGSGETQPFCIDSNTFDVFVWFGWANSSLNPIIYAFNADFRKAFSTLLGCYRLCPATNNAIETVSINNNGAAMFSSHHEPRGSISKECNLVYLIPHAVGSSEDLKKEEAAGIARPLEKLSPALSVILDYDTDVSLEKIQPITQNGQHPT
# Outline: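 Cell-free competition with radioligand, filter-trapped and scintillation-counted 1 h post-dose, using HEK293-derived human D1 preparation. Duplicate single-point testing at 25 uM first, then concentration series for actives; DMSO served as baseline, loss-of-signal scored.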
# [10] = biological target: human Adrenergic, Beta 3 Receptor (Adrb3), ADRB3 (gene 155) (UniProt P13945); assay: NVS_GPCR_hAdrb3: NovaScreen (NVS) G Protein-Coupled Receptor Assay for human Adrenergic, Beta 3 Receptor (Adrb3) (AID 2283262)
# Outline: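 A cell-free filter binding assay read by scintillation counting, with displacement of a specific radioligand measured after 1 hour. The receptor source was SK-N-MC extracts (cells pretreated with isoproterenol and 8-bromo-cAMP). Compounds were first tested at 25 uM in duplicate and then in concentration series.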
# [11] = biological target: Muscarinic acetylcholine receptor M2 (Homo sapiens) (UniProt P08172); assay: NVS_GPCR_hM2: NovaScreen (NVS) G Protein-Coupled Receptor Assay for human Muscarinic, M2 Receptor (AID 2283273)
# Sequence of Muscarinic acetylcholine receptor M2 (Homo sapiens) (P08172 whole entry, looked up): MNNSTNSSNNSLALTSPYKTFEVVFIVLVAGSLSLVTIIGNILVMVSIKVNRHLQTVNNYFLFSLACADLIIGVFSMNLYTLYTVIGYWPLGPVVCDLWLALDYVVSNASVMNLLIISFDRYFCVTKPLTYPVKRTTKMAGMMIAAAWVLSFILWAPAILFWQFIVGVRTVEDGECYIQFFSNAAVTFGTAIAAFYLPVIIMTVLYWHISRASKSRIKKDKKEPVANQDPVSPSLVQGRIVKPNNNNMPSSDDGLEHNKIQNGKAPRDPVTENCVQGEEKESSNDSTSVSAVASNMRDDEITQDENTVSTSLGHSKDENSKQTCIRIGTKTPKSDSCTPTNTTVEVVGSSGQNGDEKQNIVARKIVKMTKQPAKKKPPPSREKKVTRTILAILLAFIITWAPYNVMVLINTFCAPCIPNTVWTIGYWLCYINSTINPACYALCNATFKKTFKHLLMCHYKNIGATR
# Outline: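 Radioligand competition binding, cell-free, receptor from CHO; 1 h incubation; scintillation detection. Primary testing at 25 uM in duplicate.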
# [12] = biological target: human Muscarinic, M4 Receptor, CHRM4 (gene 1132) (UniProt P08173); assay: NVS_GPCR_hM4: NovaScreen (NVS) G Protein-Coupled Receptor Assay for human Muscarinic, M4 Receptor (AID 2283274)
# Sequence of human Muscarinic, M4 Receptor, CHRM4 (gene 1132) (P08173 whole entry, looked up): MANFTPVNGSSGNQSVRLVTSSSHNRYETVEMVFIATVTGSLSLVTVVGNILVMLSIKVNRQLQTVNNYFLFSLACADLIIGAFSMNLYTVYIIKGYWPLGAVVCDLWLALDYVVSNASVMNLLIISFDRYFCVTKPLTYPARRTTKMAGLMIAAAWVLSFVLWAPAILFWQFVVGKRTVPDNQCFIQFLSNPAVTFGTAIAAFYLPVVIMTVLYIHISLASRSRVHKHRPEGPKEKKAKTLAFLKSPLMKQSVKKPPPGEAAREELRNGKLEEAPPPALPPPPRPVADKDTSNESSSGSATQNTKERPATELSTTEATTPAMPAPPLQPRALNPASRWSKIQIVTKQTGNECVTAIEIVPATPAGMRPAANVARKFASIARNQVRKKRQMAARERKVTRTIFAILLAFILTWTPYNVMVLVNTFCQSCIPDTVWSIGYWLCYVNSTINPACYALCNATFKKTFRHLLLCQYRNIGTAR
# Outline: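 Filter-based scintillation counting of radioligand bound to CHO-expressed human M4 preparations after 1 h; loss of signal fitted versus DMSO. Initial duplicate testing at 25 uM, concentration-response follow-up for actives.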
# [13] = biological target: Muscarinic acetylcholine receptor M1 (Homo sapiens) (UniProt P11229); assay: NVS_GPCR_hM1: NovaScreen (NVS) G Protein-Coupled Receptor Assay for human Muscarinic, M1 Receptor (AID 2283270)
# Outline: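 Actives from a duplicate 25 uM single-point screen were retested in concentration series. Binding measured as displacement of a radioligand from CHO-derived receptor preparation, 1 h incubation, filtration and scintillation counting, analysed as signal loss against DMSO.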
# [14] = biological target: Beta-2 adrenergic receptor (Homo sapiens) (UniProt P07550); assay: NVS_GPCR_hAdrb2: NovaScreen (NVS) G Protein-Coupled Receptor Assay for human Adrenergic, Beta 2 Receptor (Adrb2) (AID 2283261)
# Outline: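 Compounds screened in duplicate at 25 uM, then actives in concentration series. Human beta-2 receptor from CHO material, cell-free; radioligand displacement after 1 h measured by filtration and scintillation against DMSO baseline.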
# [15] = biological target: human Adrenergic, Beta 1 Receptor (Adrb1), ADRB1 (gene 153) (UniProt P08588); assay: NVS_GPCR_hAdrb1: NovaScreen (NVS) G Protein-Coupled Receptor Assay for human Adrenergic, Beta 1 Receptor (Adrb1) (AID 2283258)
# Sequence of human Adrenergic, Beta 1 Receptor (Adrb1), ADRB1 (gene 153) (P08588 whole entry, looked up): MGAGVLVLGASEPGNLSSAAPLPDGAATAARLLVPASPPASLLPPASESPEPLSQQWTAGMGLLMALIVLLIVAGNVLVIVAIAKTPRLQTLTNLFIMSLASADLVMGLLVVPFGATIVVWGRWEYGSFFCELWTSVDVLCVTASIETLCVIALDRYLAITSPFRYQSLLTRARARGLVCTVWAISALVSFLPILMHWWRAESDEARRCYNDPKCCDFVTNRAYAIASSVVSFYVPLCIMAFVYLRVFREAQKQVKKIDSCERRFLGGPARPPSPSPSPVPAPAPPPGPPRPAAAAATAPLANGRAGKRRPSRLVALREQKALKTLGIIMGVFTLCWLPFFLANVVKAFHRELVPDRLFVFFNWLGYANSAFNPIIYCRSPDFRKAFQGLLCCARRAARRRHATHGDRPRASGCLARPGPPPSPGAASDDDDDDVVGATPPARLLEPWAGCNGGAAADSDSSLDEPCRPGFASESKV
# Outline: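 Membranes/protein extracted from human neuroepithelioma cells, radioligand competition binding read by filtration and scintillation 2 h post-dose. Single 25 uM duplicate screen, then concentration-response follow-up; DMSO as negative control.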
# [16] = biological target: human Dopamine Receptor D4.4 (DRD4.4), DRD4 (gene 1815) (UniProt P21917); assay: NVS_GPCR_hDRD4.4: NovaScreen (NVS) G Protein-Coupled Receptor Assay for human Dopamine Receptor D4.4 (DRD4.4) (AID 2283264)
# Sequence of human Dopamine Receptor D4.4 (DRD4.4), DRD4 (gene 1815) (P21917 whole entry, looked up): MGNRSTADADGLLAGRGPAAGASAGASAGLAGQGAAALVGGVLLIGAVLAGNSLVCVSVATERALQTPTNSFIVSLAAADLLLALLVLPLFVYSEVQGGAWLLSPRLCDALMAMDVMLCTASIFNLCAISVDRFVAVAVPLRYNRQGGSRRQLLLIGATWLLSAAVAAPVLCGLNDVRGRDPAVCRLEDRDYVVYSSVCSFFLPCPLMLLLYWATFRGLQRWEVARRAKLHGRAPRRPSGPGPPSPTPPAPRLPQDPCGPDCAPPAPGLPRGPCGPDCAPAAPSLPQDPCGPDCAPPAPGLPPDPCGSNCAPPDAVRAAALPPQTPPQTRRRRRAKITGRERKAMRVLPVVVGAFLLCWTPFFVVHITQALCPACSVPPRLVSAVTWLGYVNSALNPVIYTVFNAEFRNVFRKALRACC
# Outline: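 Filter-binding assay with a tritiated or iodinated ligand, cell-free receptor prepared from CHO, 1 hour. Loss of bound radioactivity versus DMSO; single 25 uM duplicate screen, then concentration-response for actives.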
# [17] = biological target: human Endothelin Receptor Type B (ETB), EDNRB (gene 1910) (UniProt P24530); assay: NVS_GPCR_hETB: NovaScreen (NVS) G Protein-Coupled Receptor Assay for human Endothelin Receptor Type B (ETB) (AID 2283267)
# Outline: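 Filter-based scintillation readout of radioligand displacement, 4 h, using membranes from human astrocytoma cells. Actives from a 25 uM duplicate screen were retested in concentration-response (top 50 uM) relative to DMSO baseline.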
# [18] = biological target: Muscarinic acetylcholine receptor M3 (Homo sapiens) (UniProt P20309); assay: NVS_GPCR_hM3: NovaScreen (NVS) G Protein-Coupled Receptor Assay for human Muscarinic, M3 Receptor (AID 2283272)
# Outline: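 Radioligand displacement binding on human M3 receptor in CHO-derived membranes, 1 h incubation, filter-based scintillation counting. Primary screen in duplicate at 25 uM; actives followed up in concentration series; loss of signal versus DMSO.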
# [19] = biological target: human Neuropeptide Receptor Y1 (NPY1), NPY1R (gene 4886) (UniProt P25929); assay: NVS_GPCR_hNPY1: NovaScreen (NVS) G Protein-Coupled Receptor Assay for human Neuropeptide Receptor Y1 (NPY1) (AID 2283276)
# Outline: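 Displacement of specific radioligand from NPY1 receptor of SK-N-MC origin, read by filtration and scintillation after 1 h. Compounds first tested at 25 uM in duplicate, then actives in concentration series; signal loss relative to DMSO.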
smiles,measurement,setting,value
O=C(Nc1ccccc1)Nc1cnns1,outcome,[1],inactive
same,AC50,[2],4.96 µM (active)
CCOc1nc(NC)nc(NC(=O)NS(=O)(=O)c2ccccc2C(=O)OC)n1,outcome,[3],inactive
O=C(O)C(F)(F)C(F)(F)C(F)(F)C(F)(F)C(F)(F)C(F)(F)C(F)(F)F,AC50,[1],11 µM (active)
same,outcome,[2],inactive
same,outcome,[4],inactive
same,outcome,[5],inactive
same,AC50,[6],35.2 µM (active)
same,outcome,[7],inactive
same,outcome,[8],inactive
ClC1C(Cl)C(Cl)C(Cl)C(Cl)C1Cl (stereo not given),AC50,[1],15.6 µM (active)
N#Cc1c(Cl)c(Cl)c(Cl)c(C#N)c1Cl,outcome,[4],inactive
same,AC50,[9],15.5 µM (active)
COP(=S)(OC)Oc1ccc([N+](=O)[O-])cc1,AC50,[10],12.5 µM (active)
same,outcome,[6],inactive
same,outcome,[11],inactive
same,AC50,[12],12.1 µM (active)
same,AC50,[7],0.043 µM (active)
O=S1OCC2C(CO1)C1(Cl)C(Cl)=C(Cl)C2(Cl)C1(Cl)Cl (stereo not given),outcome,[12],inactive
O=C(O)CCCOc1ccc(Cl)cc1Cl,outcome,[13],inactive
COc1nn(CSP(=S)(OC)OC)c(=O)s1,AC50,[14],6.74 µM (active)
CC[C@H](C)[C@H]1O[C@]2(C=C[C@@H]1C)C[C@@H]1C[C@@H](C/C=C(\C)[C@@H](O[C@H]3C[C@H](OC)[C@@H](O[C@H]4C[C@H](OC)[C@@H](O)[C@H](C)O4)[C@H](C)O3)[C@@H](C)/C=C/C=C3\CO[C@@H]4[C@H](O)C(C)=C[C@@H](C(=O)O1)[C@]34O)O2 (tested in a mixture with another compound),AC50,[15],6.87 µM (active)
same,AC50,[2],6.06 µM (active)
same,AC50,[4],8.16 µM (active)
same,AC50,[8],6.9 µM (active)
Oc1ccc(Cl)cc1Cc1ccccc1,AC50,[1],25.2 µM (active) and 15.1 µM (active)
same,AC50,[15],33.3 µM (active) [middle of 5 runs]
same,AC50,[2],25.2 µM (active) [middle of 6 runs]
same,outcome,[4],inactive
same,AC50,[16],25.2 µM (active)
same,AC50,[5],33.5 µM (active) [middle of 6 runs]
same,outcome,[17],inactive
same,AC50,[9],33 µM (active) [middle of 6 runs]
same,AC50,[18],39.4 µM (active)
same,outcome,[18],inactive
same,outcome,[11],inactive
same,AC50,[12],31.8 µM (active) and 25.2 µM (active)
same,outcome,[12],inactive
same,outcome,[19],inactive
same,AC50,[8],29.2 µM (active) [middle of 6 runs]
